Data on 47 compounds can be found in PubChem BioAssay AID2685 (National Center for Advancing Translational Sciences (NCATS), 2010).

The campaign covered roughly 320,000 compounds. About 2,100 (0.66%) were called active. Not shown: some 53% with an inconclusive outcome. The call rests on the fitted dose curve; in most records, active means well fitted inhibition curve with a large enough effect in the signal ratio, with a control signal flat (not every such curve was filed as active); inconclusive means small, poorly fitted or top-dose-only effect, or effect the other way, or a change in a side signal; inactive means flat fitted curve, though single readings scatter; the % refers to the signal ratio. The list comes from a sample in which actives are over-represented; it also holds similar structures and randomly drawn compounds.
Potency means the concentration at half of the fitted maximal effect.

This assay is described as follows: qHTS Assay for Lipid Storage Modulators in Drosophila S3 Cells.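 On cell number change: cells counted by Cell Tracker Red CMTPX staining in the red channel.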 On lipid storage change, negative = inhibition: on the % scale 0 is the no-effect control and ±100 the full control effect. The conditions noted are these: BODIPY lipid droplet fluorescence, 18-24 h, cells fed with added oleic acid; cell number change: measured here: cell count max response; series mostly up to 46.1 µM; lipid storage change, negative = inhibition: at the top concentration. The essentials:
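Drosophila S3 cells loaded with oleic acid (400 uM, as added) and compounds at several concentrations; lipid droplets imaged by 488-nm laser-scanning cytometry, 500–530 nm intensity and object ratio to cell channel. Percent activity normalized to 20 uM Triacsin C.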
Regarding `CC1=C(C)CC(C(=O)NCCc2ccccc2)C(C(=O)O)C1` (centres undefined), the Potency was 6.51 µM (active). On to `O=C(CCc1nnc2ccc(NCc3ccccc3Cl)nn12)NC1CCCC1`, for which the “lipid storage change, negative = inhibition” value was 2.54% (inactive) and the cell number change is 3.96%.

With `O=C(C1CC(=O)N(c2ccc(Cl)cc2)C1)N1CCC(c2nc3ccccc3[nH]2)CC1` (centres undefined), the call was inactive.

For `Cc1cccc(NC(=O)c2ccc(-c3ccccc3[N+](=O)[O-])o2)c1`, the outcome was inactive and the cell number change came to 15.3%. With `CCC(c1nnnn1Cc1ccco1)N1CCN(C(=O)c2ccco2)CC1` (centres undefined), the “lipid storage change, negative = inhibition” value was 3.59% (inactive) and the cell number change was 0.561%. For `COCCNC(=O)C(C)Oc1ccccc1` (centres undefined), the “lipid storage change, negative = inhibition” value was 20.9% (inactive) and the cell number change is 20.2%. As to `NNC(=O)/C(=C\c1ccc(Br)cc1)NC(=O)c1cccs1`, the “lipid storage change, negative = inhibition” value was 0.151% (inactive) and the cell number change is 2.9%. In the case of `Cc1cc(=O)n2nc(N3CCCC(C(=O)NCc4cccc(Br)c4)C3)sc2n1` (centres undefined), the outcome was inactive. On to `O=C(CCCOc1ccccc1)Nc1cccc(S(=O)(=O)N2CCCCCC2)c1`, for which the Potency is 0.651 µM (active) and the cell number change turned out to be -1%. For `Cc1ccc(NC(=O)CCc2c(C)[nH]c(=O)c(C#N)c2C)cc1`, the outcome was inactive and the cell number change was 16.2%. Turning to `CC(C)(C)C(=O)Nc1ccc(C(=O)N/N=C/c2ccccc2OC(=O)c2ccc(Cl)cc2)cc1`, the “lipid storage change, negative = inhibition” value was 19.8% (inactive) and the cell number change stood at -1.11%. Consider `O=C(NCCCCNC(=O)c1cccs1)c1cccs1`, for which the “lipid storage change, negative = inhibition” value was -20.8% (inactive) and the cell number change is -29%. The like results for `CC(C)N(C)Cc1nnnn1CC(=O)NCc1cc(F)cc(C(F)(F)F)c1` were, in that order, -4.82% (inactive) and -9.03%.

As to `CC12C(=O)N(n3cnnc3)C(=O)C1C1C=CC2C1` (centres undefined), the Potency was 18.4 µM (active) and the cell number change is 2.58%. For the compound `Cc1cccc(NC(=O)c2c(C)nc3ccccn23)c1`, the “lipid storage change, negative = inhibition” value is 6.1% (inactive) and the cell number change is 6.85%.

With `O=S1(=O)N=C(Oc2cccc3ccccc23)c2ccccc21`, the “lipid storage change, negative = inhibition” value is -0.954% (inactive) and the cell number change was 3.24%. On to `N#Cc1ccccc1S(=O)(=O)N1CCN(C(=O)CN2CCCSc3ccccc32)CC1`, for which the Potency is 2.06 µM (active) and the cell number change was -12.9%. The like results for `Cc1cccc(C)c1NC(=S)N1CCC(N(C)CC2CCCO2)CC1` (centres undefined) were, in that order, 20.6 µM (active) and -14.4%. `Cc1ccccc1CN1CCC(n2nccc2NC(=O)CCOc2ccccc2)CC1`: the result was inactive. On to `CNC(=S)Nc1cc(C(=O)N2CCCC2)ccc1N1CCCC1`, for which the “lipid storage change, negative = inhibition” value was 5.95% (inactive) and the cell number change was -7.02%.

For the compound `CCN=C1S/C(=C\c2ccc(Sc3ccc(Cl)cc3)o2)C(=O)N1CC`, the call was inactive and the cell number change is -1.66%. `COc1ccccc1NC(=O)COC(=O)CCn1c(C)csc1=O`: the cell number change stood at -23.2% and the lipid storage change, negative = inhibition was 22.3% [at 0.0737 µM] (inactive).

Take `S=C1NCCOCCOCCOCCOCCN1`: the Potency was 13 µM (active) and the cell number change was 20.5%. Take `CCOCc1c(C(=O)Nc2ccc(OC)nc2)oc2ccccc12`: the result was inactive and the cell number change stood at -13.5%. For `CC(=O)c1c(C)[nH]c(C(=O)Nc2nccs2)c1C`, in that order: “inactive” and 5.23%.

Regarding `Cc1nc2ccccn2c1C(=O)NNC(=O)Nc1cccc(C(F)(F)F)c1`, the Potency was 1.46 µM (active) and the cell number change is -6.44%. For the compound `O=C(CCC(=O)N(CC(=O)NC1CCCC1)Cc1ccccc1)Nc1nccs1`, the Potency was 3.66 µM (active) and the cell number change is 6.76%. Consider `CC(NC(=O)c1ccccc1)C(=O)NC1=NCCS1` (centres undefined), for which the “lipid storage change, negative = inhibition” value was -13.9% (inactive) and the cell number change was -3.51%. The like results for `Cc1cc(SCC(=O)Nc2cccc(S(N)(=O)=O)c2)c(C)cc1Br` were, in that order, -2.43% (inactive) and 15.2%. The like results for `CCOC(=O)c1c(C)[nH]c(C(=O)CN2C(=O)NC3(CCCC3)C2=O)c1C` were, in that order, 3.01% (inactive) and -4.44%. The like results for `CN(C)C(=O)c1cc(C(=O)c2c(F)cccc2F)c[nH]1` were, in that order, -0.223% (inactive) and -8.76%. Turning to `O=C(Nc1cccc(Cl)c1)c1ccc2c(=O)n3c(nc2c1)CCCCC3`, the compound was called inactive and the cell number change is -6.1%. Take `CCOC(=O)c1c(NC(=O)COC(=O)c2cc(OC)c(OC)cc2[N+](=O)[O-])sc(C)c1CC`: the “lipid storage change, negative = inhibition” value is 7.82% (inactive) and the cell number change is -0.918%. The like results for `COc1ccc(-c2cc(C(=O)N3CC4(C)CC3CC(C)(C)C4)no2)cc1OC` (centres undefined) were, in that order, 20.3% (inactive) and -3.22%. With `Cc1c(C(=O)N/N=C/C(C)C)[nH]c2ccc([N+](=O)[O-])cc12`, the “lipid storage change, negative = inhibition” value was 1.18% (inactive) and the cell number change is -4.9%. As to `CCOC(=O)Cn1nnc(-c2ccc(OCC(C)C)cc2)n1`, the “lipid storage change, negative = inhibition” value was -1.83% (inactive) and the cell number change is -1.1%. For `CC(=O)Nc1ccccc1/C=C/c1ccc2c(C)cc(C)c(O)c2n1`, in that order: 14.1% (inactive) and 8.64%. Turning to `CCc1ccc(C(=O)c2oc3nc(C)cc(C)c3c2N)cc1`, the Potency was 25.9 µM (active) and the cell number change is -19.5%. Consider `O=C(Oc1ccc(=O)n(-c2ccccc2)n1)c1cccc(Cl)c1`, for which the “lipid storage change, negative = inhibition” value is -13.7% (inactive) and the cell number change was -1.38%. As to `COc1cc(-c2nc(C(=O)NC3CCCCC3)cc3c2[nH]c2ccccc23)cc(OC)c1OC`, the Potency was 13 µM (active) and the cell number change is 13.2%. Consider `COCCNC(=O)C1CCN(S(=O)(=O)c2ccccc2)CC1`, for which the “lipid storage change, negative = inhibition” value is -7.72% (inactive) and the cell number change was found to be -5.9%. For `COc1ccc(CCC(=O)Nc2cccc(S(=O)(=O)N(C)C)c2)cc1OC`, in that order: -18.4% (inactive) and 15.7%.

Turning to `CC(O)CCc1nc2ccc(C(=O)O)cc2[nH]1` (centres undefined), the “lipid storage change, negative = inhibition” value was -7.1% (inactive) and the cell number change is 3.44%. Take `CCN1CCN(Cc2c(C(=O)N/N=C(\C)c3ccc(Cl)c(Cl)c3)nnn2-c2nonc2N)CC1`: the “lipid storage change, negative = inhibition” value was -18.5% (inactive) and the cell number change is -0.855%. For `COc1ccc(N(CC(=O)N2CCN(Cc3ccc4c(c3)OCO4)CC2)S(C)(=O)=O)cc1OC`, in that order: 0.719% (inactive) and 14.4%. As to `NC(=O)C1CCN(CC(O)CSc2ccccc2)CC1` (centres undefined), the “lipid storage change, negative = inhibition” value is 22.1% (inactive). On to `CC(=O)Nc1ccc(S(=O)(=O)Nc2nc3ccc(C)cc3s2)cc1`, for which the “lipid storage change, negative = inhibition” value was 8.73% (inactive) and the cell number change was 6.47%.
